Peg3 promoter = Peg3 promoter-driven luciferase inhibitors, primary screen, cell-based, HeLa, luciferase luminescence. HeLa PEG-Prom luciferase reporter, overnight. inhibition, % at 20 µM. actives 1.7% (n = 360,000);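 active = inhibition of at least 50% at 20 µM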
HIF-2a block = HIF-2a reporter inhibitors, primary screen, luminescence, 786-0 RCC cells | 786-0 RCC cells HIF-2a reporter, luciferase luminescence, overnight | actives 0.72% (n = 360,000) | inhibition, % at 18.8 µM;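 active = inhibition of the luminescence signal of 40% or more relative to plate controls, in a single-dose primary screen at 18.75 µM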
Shn3 inh set2 = reduction of Shn3 3'UTR firefly luciferase signal, primary screen, Schnurri-3 inhibitor project, cell-based, Clone20 osteoblasts, set 2. Clone20 osteoblast Shn3 3'UTR firefly luciferase, 24 h. inhibition, % at 12.5 µM. actives 0.52% (n = 360,000);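 active = mean inhibition of at least 75% with every replicate also reaching 75%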;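 note: 0% = median of neutral control wells and 100% = pilot-screen positive control compound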
LMP1 NFkB inh = EBV LMP1-driven NF-kappaB luciferase reporter inhibitors, primary screen, cell-based, luminescence, single point; LMP1-induced NF-kappaB luciferase reporter cells; inhibition, % at 12.5 µM; actives 0.69% (n = 350,000); AID 504558, 2011; in the data active = inhibition above about 41%;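 note: 0% = neutral control wells and 100% = reference inhibitor control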
KKLEB cytotox = cytotoxicity in KKLEB CF airway cells, primary screen, cytotoxicity control for CF NF-kB inhibitor project, cell-based, uHTS, fluorescence assay plates; activity change (cytotoxicity), % at 5 µM; KKLEB CF airway cells viability, ATPlite luminescence, overnight; active compounds read low; cells stimulated with P. aeruginosa culture filtrate; actives 0.36% (n = 360,000); AID 602141, 2011;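 active = corrected activity change at or below -50% at 5 µM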
CF NFkB block = inhibitors of PAF-induced NF-kB signaling, primary screen, cell-based, GFP fluorescence, uHTS; actives 0.86% (n = 360,000); inhibition, % at 5 µM; KKLEB NF-kB-GFP reporter, GFP fluorescence overnight;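 active = at least 50% inhibition at 5 µM, scaled per plate between neutral and stimulator controls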;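 note: PAF is a Pseudomonas aeruginosa culture filtrate used as stimulus; plate controls were PAF-stimulated DMSO wells for no effect and unstimulated DMSO wells for full effect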
An asterisk follows results filed as active; . = not tested or not shown; ! = not confirmed by another sample. Sampled rows, rich in hits. Any-hit rate of the full collection: about 2.9%.

SMILES | Peg3 promoter | HIF-2a block | Shn3 inh set2 | LMP1 NFkB inh | KKLEB cytotox | CF NFkB block
CCCCCc1cc(=O)oc2c(C(CCN3CCCC3)c3cc(OC)c(OC)c(OC)c3)c(OC)cc(OC)c12 (centres undefined) | 101.5* | 2.9 | 0.0 | -51.3 | -17.1 | 15.7
O=C(COC(=O)c1c2c(nc3ccccc13)CCCC2)Nc1ccc2c(c1)OCO2 | 35.1 | 5.2 | -0.9 | 5.2 | -16.0 | -21.3
CCn1nnnc1NCc1ccc(OCc2c(F)cccc2Cl)c(OC)c1 | 19.1 | 9.8 | . | -6.1 | 2.9 | -13.2
CC(=O)NC1C(O)OC(CO)C(O)C1O (centres undefined) | -7.3 | 8.6 | 97.1* | 79.7* | 8.6 | -12.4
CCOC(=O)c1[nH]c2ccc(OC)cc2c1NC(=O)CN1CCc2ccccc2C1 | 54.8* | 7.2 | . | 8.7 | -16.5 | 20.2
O=C(N/N=C/c1c(O)ccc2ccccc12)c1ccc[n+](CCO)c1 | 4.5 | 21.0 | 12.8 | 13.2 | 5.0 | -20.7
COC(=O)C(NC(=O)c1ccccc1)c1ccccc1 (centres undefined) | 1.6 | 2.1 | 3.8 | -0.4 | -3.9 | 0.1
CC(C)CN(C(=O)COC(=O)c1ccc(Br)cc1)c1c(N)n(Cc2ccccc2)c(=O)[nH]c1=O | 63.4* | 13.6 | 3.8 | -4.2 | 21.4 | -13.8
O=C(O)C1=C(C2CCCCC2)C(=O)c2ccccc21 | 9.5 | 10.2 | -0.4 | 2.1 | 17.2 | -34.3
CN(CC(=O)Nc1ccc(F)cc1)C(=O)c1cccc(NS(=O)(=O)c2ccccc2)c1 | 9.9 | 17.4 | 3.9 | -0.4 | 13.2 | 10.0
COc1cc(OC)cc(C(=O)N[C@H](C(=O)OCC(=O)c2ccc(C)c([N+](=O)[O-])c2)C(C)C)c1 | 0.6 | 0.7 | -10.5 | 84.1* | 0.7 | 6.0
Cc1ccc(OCC(=O)Nc2ccc(S(=O)(=O)NC3=NCCCCC3)cc2)cc1 | -24.5 | -2.9 | -1.1 | 5.7 | 14.0 | 6.3
Cc1ccccc1NC(=S)N(Cc1ccco1)C(C)c1ccccn1 (centres undefined) | 25.1 | 14.1 | 9.5 | -7.1 | 1.4 | -2.5
O=C(NCCc1ccccc1)c1ccccc1Cl | -24.3 | 20.2 | 7.1 | 45.6* | -2.7 | 4.4
COC(=O)CCCCC1SCC(NC(=O)OC)C1NC(=O)OC (centres undefined) | 7.8 | 16.0 | -5.6 | 6.5 | 10.4 | -1.9
CCOc1ccc(NC(=O)Cn2cc(C(C)=O)c3ccccc32)cc1 | 8.8 | 3.6 | 34.5 | 12.2 | -9.4 | 0.2
CN1C2CCC1/C(=C\c1ccc(F)cc1)C(=O)/C2=C/c1ccc(F)cc1 | 18.4 | 81.7* | 23.0 | -73.6 | 0.3 | -37.0
CCOc1cc(/C=N/NC(=O)Cc2ccc(C(F)(F)F)cc2[N+](=O)[O-])c(Br)cc1OC | 35.3 | 6.8 | 22.8 | -30.2 | -15.1 | -5.7
Cc1cccc2c1c1ccc3c(c1n2C)C(=O)C=CC3=O | 93.3* | 6.0 | 50.9 | -46.4 | -1.4 | 0.4
C/C(=N\NC(=O)c1nnn(-c2nonc2N)c1CN(C)c1ccccc1)c1ccccn1 | 67.6* | 18.1 | 91.8* | 14.6 | 0.1 | 5.9
COc1ccc(C(CCNCc2ccc(N(C)C)cc2)c2ccccc2OC)cc1 (centres undefined) | 59.7* | 17.7 | 2.7 | 5.6 | -7.8 | 18.8
COc1cc(C(=O)N(C)CCOc2ccccc2)ccc1OCC(=O)Nc1cccc(C(F)(F)F)c1 | 19.5 | -13.7 | 13.1 | 17.2 | -3.0 | -12.6
COc1ccc(/C=C2/C(=O)ON=C2c2ccccc2)cc1OC | 30.6 | 41.2* | 12.1 | 9.4 | -8.4 | 7.0
COc1ccc(CC(C)NCC(O)c2ccc(O)c(NC=O)c2)cc1 (centres undefined) | 16.4 | 10.6 | -24.5 | 61.1*! | -0.8 | -19.8
CC1CCN(Cc2c(C(=O)N/N=C/c3ccc(C(C)C)cc3)nnn2-c2nonc2N)CC1 | 65.0* | -4.9 | 14.5 | -18.8 | 0.0 | -8.3

Screens deposited in PubChem by several laboratories.
